In PubChem BioAssay AID1345083 (National Center for Advancing Translational Sciences (NCATS), 2018):
The whole screen tested about 94,000 compounds, of which about 6,200 (6.6%) were called active. Inconclusive results (about 31%) are left out. The sample as a whole holds a higher share of actives than the screen did. Unmarked numbers belong to inactive results. Calls come from the whole dose curve; as a rule, active = well fitted inhibition curve with a large enough effect; inconclusive = small, poorly fitted or top-dose-only effect; inactive = flat fitted curve, though single readings scatter.
% is set by controls: 0 for no effect and ±100 for the full control effect; potency is the fitted concentration of half-maximal effect.

Assay: Cytotoxic Profiling in HEK 293 Cell Line of Diverse Libraries Using Quantitative High-Throughput Screening; note: nearly all actives have a fitted effect of over 60% in size
Details: HEK 293 viability, ATP luminescence (CellTiter-Glo), 48-72 h; series mostly up to 115 µM; activity change, negative = cytotoxicity: at the top concentration
Description: Cell-based phenotypic screening is a commonly used approach to discover biological pathways, novel drug targets, chemical probes and high-quality hit-to-lead molecules. Many hits identified from high-throughput screening campaign are ruled out through a series of follow-up potency, selectivity/specificity, and cytotoxicity assays. Prioritization of molecules with little or no cytotoxicity for a more in-depth downstream evaluation influence the future direction of projects, so cytotoxicity profiling of the screening libraries at early stage is essential for increasing the likelihood of candidate success. In this study, we analyzed results from a cell-based cytotoxicity screening campaign, comprising nearly 10,000 compounds in NCATS annotated libraries, and over 100,000 compounds in a diversity library, evaluated in four normal cell lines (HEK 293, NIH 3T3, CRL-7250 and HaCat) and a cancer cell line (KB 3-1, a HeLa subline) with overall screening outcomes, hit rates, pan-activity and selectivity. For the annotated library, we also examined the primary targets and mechanistic pathways regularly associated with cell death. To our knowledge, this is the first study to use high-throughput screening to profile large libraries for cytotoxicity assessment in both normal and cancer cell lines. In summary, the results generated here constitutes a valuable resource for the scientific community and provides insight on identifying cytotoxic compounds with particular mechanisms of action, and prioritizing compounds with suitable cytotoxicity profile for further evaluation.
HEK 293 cells were seeded into white 1536-well plates using a Multidrop Combi peristaltic dispenser (ThermoFisher, Waltham, MA) at a density of 250 cells/well in 5 uL of medium respectively. A pintool (Kalypsys) was used to transfer 23 nL of compound solution to the 1536-well assay plates. After 48 or 72 hr incubation at 37 degree Celsius, 5% CO2 and 95% humidity, 2.5 uL of CellTiter-Glo (Promega) was dispensed into each well using a dispenser (Aspect Automation, St. Paul, MN) with solenoid valves (Lee Valves, Westbrook CT). Plates were left at room temperature for 10 min before imaging the ATP-coupled luminescence using a ViewLux microplate imager (PerkinElmer, Waltham, MA).
In the case of `Cc1noc(C)c1C(=O)N1C2CCC1CN(Cc1cccnc1)C2`, the “activity change, negative = cytotoxicity” value is reported as -29.8%.
For `COc1cc2c(cc1-c1ccncc1)NC(=O)C21CCN(C(C)=O)CC1`, the “activity change, negative = cytotoxicity” value was -19.9% [at 172 µM].
With `COc1cc2c(cc1OC1CCCC1)NC(=O)C21CCN(c2nccs2)CC1` the Potency was 89.1 µM (active).
For `CC(=O)N1CC2(CCN(Cc3cccnc3)C2)Cc2ccccc21` (centres undefined), the “activity change, negative = cytotoxicity” value was -16.8%.
In the case of `Cc1ncc2c(n1)C[C@@H]1CC[C@H]2N1S(=O)(=O)c1ccc(F)cc1`, the “activity change, negative = cytotoxicity” value is reported as -9.05%.
For `O=C(O)COCC(=O)N1C[C@@H]2C[C@H](C1)c1c(-c3ccc4ccccc4c3)ccc(=O)n1C2`, the “activity change, negative = cytotoxicity” value was -2.71% [at 172 µM].
For `CCCNC(=O)OC[C@H]1C[C@@H]2CCN1C[C@@H]2c1cc(-c2ccc(OC)c(OC)c2)nn1C`, the “activity change, negative = cytotoxicity” value was -12.2%.
In the case of `CCCCc1cn(C[C@H]2CC3CCN2C[C@@H]3C(=O)NCc2ccccc2)nn1` (some centres undefined), the “activity change, negative = cytotoxicity” value is reported as -1.65% [at 172 µM].
With `CC(C)C(=O)N1CCC2(CC1)NCc1ccccc1-n1ccnc12` the “activity change, negative = cytotoxicity” value was -12.3%.
With `Cc1cccc(CC(=O)N2[C@H]3CC[C@@H]2c2cnc(C)nc2C3)c1` the “outcome” value was “inactive”.
In the case of `Cc1ccc(S(=O)(=O)NC[C@H]2C[C@@H]3CCN2C[C@@H]3CN2CCSCC2)cc1`, the “activity change, negative = cytotoxicity” value is reported as 0.97% [at 172 µM].
With `CNC(C)c1ccc(Cl)cc1` (centres undefined) the “activity change, negative = cytotoxicity” value was -18.1% [at 230 µM].
For `COc1ccc(-c2cn(C[C@H]3C[C@@H]4CCN3C[C@@H]4C(=O)NCc3ccccc3)nn2)cc1`, the “activity change, negative = cytotoxicity” value was -21% [at 172 µM].
For `C#C[C@H]1CN2CC[C@H]1C[C@@H]2COC(=O)Nc1cc(OC)cc(OC)c1`, the Potency was 100 µM (active).
In the case of `COC(=O)c1ccc(NC(=O)N2[C@H]3CC[C@@H]2c2cnc(-c4ccc(F)cc4)nc2C3)cc1`, the Potency is reported as 44.7 µM (active).
For `CCCS(=O)(=O)N1C[C@@H]2C[C@H](C1)c1ccc(-c3ccccc3C)c(=O)n1C2`, the “outcome” value was “inactive [at 172 µM]”.
With `CCOc1ccc(C(=O)N2CCC3(CC2)c2nccn2-c2ccccc2CN3C)cc1` the “activity change, negative = cytotoxicity” value was -21.5%.
In the case of `O=C1CC2CCN(Cc3cccnc3)CC2CCN1` (centres undefined), the “outcome” value is reported as “inactive [at 172 µM]”.
With `CCC(CC)c1cc([C@H]2CN3CC[C@H]2C[C@@H]3CNS(=O)(=O)Cc2ccccc2)nc(-c2ccncc2)n1` the Potency was 31.6 µM (active).
In the case of `Cc1ncc2c(n1)C[C@@H]1CC[C@H]2N1C(=O)c1ccccn1`, the “activity change, negative = cytotoxicity” value is reported as -3.35%.
In the case of `CC1=NOC2(CCN(Cc3cncs3)C2)C1` (centres undefined), the “outcome” value is reported as “inactive [at 172 µM]”.
In the case of `COc1cc2c(cc1Oc1ccccc1)NC(=O)C21CCN(c2ccnc(C)n2)CC1`, the Potency is reported as 63.1 µM (active).
In the case of `Cn1cnc(S(=O)(=O)N2[C@H]3CC[C@@H]2c2cnc(-c4ccc(F)cc4)nc2C3)c1`, the “activity change, negative = cytotoxicity” value is reported as -5.79%.
With `COc1cc2c(cc1OCc1ccncc1)NC(=O)C21CCN(c2ncc(F)cn2)CC1` the Potency was 50.1 µM (active).
In the case of `O=C(c1ccncc1)N1C[C@@H]2C[C@H](C1)c1ccc(C3CCCCC3)c(=O)n1C2`, the “activity change, negative = cytotoxicity” value is reported as -2.59% [at 172 µM].
With `C#C[C@H]1CN2CC[C@H]1C[C@@H]2CNC(=O)C1CC1` the “activity change, negative = cytotoxicity” value was -2.38% [at 230 µM].
For `O=C(Cc1ccccc1)N1[C@H]2CC[C@@H]1c1cnc(-c3ccc(F)cc3)nc1C2`, the Potency was 28.2 µM (active).
In the case of `CCCS(=O)(=O)NC[C@H]1C[C@@H]2CCN1C[C@@H]2c1cc(C2CCCC2)nn1C`, the “activity change, negative = cytotoxicity” value is reported as -26.7% [at 172 µM].
With `CCC(CC)c1cc([C@H]2CN3CC[C@H]2C[C@@H]3CNC(=O)NCc2ccccc2)nc(-c2ccncc2)n1` the Potency was 28.2 µM (active).
For `O=C(Cc1cccc(F)c1)N1[C@H]2CC[C@@H]1c1cnc(-c3ccccc3)nc1C2`, the “activity change, negative = cytotoxicity” value was -17.9%.
In the case of `Cc1nc(C)c(C(=O)N2[C@H]3CC[C@@H]2c2cnc(-c4ccccc4)nc2C3)s1`, the Potency is reported as 39.8 µM (active).
For `Cc1ccccc1OCC(=O)N1CCN(Cc2ccc(=O)n(C)c2)CC1`, the “activity change, negative = cytotoxicity” value was -19.9%.
For `COc1cc2c(cc1Oc1cccc(N(C)C)c1)NC(=O)C21CCN(Cc2ccccn2)CC1`, the Potency was 44.7 µM (active).
For `CC(C)N1CC2CCC(C1)N2C(=O)N1CCCC1`, the “activity change, negative = cytotoxicity” value was 4.58% [at 172 µM].
For `O=C(c1ccc2c(c1)CCO2)N1C[C@@H](c2ccc(F)cc2)[C@@H]2[C@H]1C1CCN2CC1`, the “outcome” value was “inactive”.
With `CCS(=O)(=O)N1[C@H]2CC[C@@H]1c1cnc(C)nc1C2` the “outcome” value was “inactive”.
In the case of `O=[S+]1([O-])NC2(CCN(CC3CCOCC3)C2)COc2ccncc21` (centres undefined), the “outcome” value is reported as “inactive”.
In the case of `FC(F)(F)CN1C2CCC1CN(c1ccc(Cl)nn1)C2`, the “outcome” value is reported as “inactive”.
With `COc1cccc([C@H]2CN(c3cc(C)nc(N)n3)[C@@H]3C4CCN(CC4)[C@H]23)c1` the “activity change, negative = cytotoxicity” value was -20.8%.
For `COc1cc2c(cc1OCc1ccccc1)NC(=O)C21CCN(C(=O)C(C)C)CC1`, the Potency was 89.1 µM (active).
For `COc1cc2c(cc1OCc1ccncc1)NC(=O)C21CCN(c2ncccn2)CC1`, the Potency was 100 µM (active).
In the case of `COc1ccc([C@@H]2CN(C(=O)c3c(C)noc3C)[C@@H]3C4CCN(CC4)[C@@H]32)cc1`, the “activity change, negative = cytotoxicity” value is reported as -7.87%.
In the case of `O=C(c1cocn1)N1C[C@H](c2cccc(F)c2F)[C@@H]2[C@H]1C1CCN2CC1`, the “outcome” value is reported as “inactive”.
In the case of `Cc1ccc(S(=O)(=O)NC[C@H]2C[C@@H]3CCN2C[C@@H]3CN2CCN(c3ncccn3)CC2)cc1`, the “activity change, negative = cytotoxicity” value is reported as -6.41%.
With `O=C1NC2(Cc3ccccc31)CN(CC1CC1)C2` the “outcome” value was “inactive [at 230 µM]”.
For `Cc1ccc2c(n1)N(C)[C@H](CO)CCN(C1CCCC1)C2`, the “activity change, negative = cytotoxicity” value was -1.63% [at 230 µM].
For `O=[S+]1([O-])NCC2(CCN(Cc3cccnc3)C2)Oc2ncccc21` (centres undefined), the “outcome” value was “inactive”.
For `O=C1NC2(Cc3ccccc31)CN(Cc1ccncc1)C2`, the “outcome” value was “inactive [at 172 µM]”.
In the case of `Cc1ccc([C@@H]2CN(C(=O)c3ccco3)[C@@H]3C4CCN(CC4)[C@@H]32)cc1`, the “activity change, negative = cytotoxicity” value is reported as -13.1%.
With `FC(F)(F)CN1C2CCC1CN(c1ccc(C(F)(F)F)nc1)C2` the “activity change, negative = cytotoxicity” value was -14.1%.
With `O=[N+]([O-])c1ccc(N2CC3CCC(C2)N3CC(F)(F)F)nc1` the “outcome” value was “inactive”.
In the case of `O=C(NC1CCCCC1)N1C[C@@H]2C[C@H](C1)c1c(-c3ccccc3F)ccc(=O)n1C2`, the “activity change, negative = cytotoxicity” value is reported as -25.2% [at 172 µM].
With `CC(C)N1CCN(C(=O)Cc2cccn2-c2ccc(F)cc2)CC1` the “activity change, negative = cytotoxicity” value was -18.2%.
In the case of `C=CCOc1c(Cl)cc(CNC(C)Cn2cccn2)cc1OC` (centres undefined), the “activity change, negative = cytotoxicity” value is reported as -12.6%.
